PLCb3 inh: human PLC-beta3 inhibitors, primary screen, biochemical, fluorescence. 1-phosphatidylinositol 4,5-bisphosphate phosphodiesterase beta-3 (Homo sapiens), Q01970. Purified PLC-beta3, fluorogenic substrate. inhibition, % at 12.2 µM. actives 0.18% (n = 370,000); in the data active means inhibition above about 11%;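 further: 0% = median of compound wells on plate and 100% = full blocker control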
PLC-gamma1 inh: PLC-gamma1 enzyme inhibitors, primary screen, biochemical, fluorescence, purified enzyme | 1-phosphatidylinositol 4,5-bisphosphate phosphodiesterase gamma-1 (Homo sapiens), P19174 | fluorogenic substrate | inhibition, % at 12.2 µM | actives 0.84% (n = 370,000) | AID 720700, 2013; in the data active means inhibition above about 9.5%
ADAM17 inh: ADAM17 inhibitors, primary screen, biochemical, QFRET; actives 0.83% (n = 370,000); recombinant ADAM17, EDANS/DABCYL FRET peptide cleavage; AID 720648, 2013; inhibition, % at 6.95 µM;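 active means inhibition above the mean of compounds lying between control limits plus 3 SD, set per campaign, cut at about 8.5% in these data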;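 further: 0% = DMSO-only wells as the low control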
Target sequence (P78536 215-824 limits assumed): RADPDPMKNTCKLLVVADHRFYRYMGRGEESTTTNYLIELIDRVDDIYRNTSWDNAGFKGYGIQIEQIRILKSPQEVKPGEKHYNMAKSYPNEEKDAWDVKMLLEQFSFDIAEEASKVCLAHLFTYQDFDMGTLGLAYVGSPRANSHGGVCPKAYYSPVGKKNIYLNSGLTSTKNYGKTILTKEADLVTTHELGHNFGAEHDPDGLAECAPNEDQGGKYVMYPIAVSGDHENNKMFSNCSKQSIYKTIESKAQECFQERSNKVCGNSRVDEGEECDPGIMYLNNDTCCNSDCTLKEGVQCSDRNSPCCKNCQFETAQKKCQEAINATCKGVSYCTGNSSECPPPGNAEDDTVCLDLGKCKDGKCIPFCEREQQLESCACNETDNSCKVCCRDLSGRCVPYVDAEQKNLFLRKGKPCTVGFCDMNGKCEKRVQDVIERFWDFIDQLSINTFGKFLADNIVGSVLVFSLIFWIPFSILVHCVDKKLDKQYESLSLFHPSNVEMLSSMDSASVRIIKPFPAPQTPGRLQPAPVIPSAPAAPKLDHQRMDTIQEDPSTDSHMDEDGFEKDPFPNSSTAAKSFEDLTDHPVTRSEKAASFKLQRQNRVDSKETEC
ADAM10 inh: human ADAM10 inhibitors, primary screen, biochemical, QFRET, HTS. Disintegrin and metalloproteinase domain-containing protein 10 (Homo sapiens), O14672. recombinant ADAM10, EDANS/DABCYL FRET peptide cleavage, 3 h. inhibition, % at 7 µM. actives 0.62% (n = 370,000). AID 720582, 2013;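 active means inhibition above a per-campaign cutoff equal to the mean of compounds falling between control-based bounds plus 3 SD, cut at about 20% in these data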;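 further: 0% = DMSO wells while the 100% control is not disclosed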
sPLA2-III inh: human group III sPLA2 inhibitors, primary screen, biochemical, QFRET, BODIPY PC-A2 liposome substrate | inhibition, % at 12.2 µM | AID 743126, 2013 | actives 0.56% (n = 370,000) | QFRET BODIPY PC-A2 liposome hydrolysis, fluorescence | Group 3 secretory phospholipase A2 (Homo sapiens), Q9NZ20;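 active means inhibition above mean plus 3 SD of compounds lying within the high and low control bounds, cut at about 19% in these data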;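 further: 0% = median of test compound wells and 100% = no enzyme DMSO wells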
proKLK7 act: proKLK7 zymogen activators, primary screen, biochemical, fluorescence intensity. Kallikrein-7 (Homo sapiens), P49862. purified proKLK7, EDANS-DABCYL substrate fluorescence; 100% is mature enzyme control, 0% vehicle. activation, % at 7 µM. actives 0.9% (n = 370,000);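 active means activation above the mean of all tested compounds plus 3 SD, computed per campaign excluding outliers beyond control limits, cut at about 13% in these data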
KLK7 act conf: proKLK7 zymogen activators, confirmation, biochemical, fluorescence intensity, triplicate; actives 68% (n = 3,200); shares compounds with proKLK7 act; activation, % at 7 µM; purified proKLK7, EDANS-DABCYL substrate fluorescence; scaled: vehicle 0, mature enzyme 100;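 active means activation, as change over the incubation, above the mean of all tested compounds plus 3 SD, cut at about 13% in these data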
EDANS interfere: EDANS-DABCYL substrate optical interference, artefact control for kallikrein-7 zymogen activator project, biochemical, fluorescence intensity, high throughput; shares compounds with proKLK7 act; no enzyme, 4 h; solvent 0%, active enzyme control 100%; activation, % at 7 µM; actives 80% (n = 3,200);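 active means activation above the all-compound mean plus 3 SD, ignoring values outside control-based bounds, cut at about 4.8% in these data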;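 further: value is the 4 h activation minus the activation read at time zero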
K7 EDANS ctr: EDANS fluorescence interference in dose response, no enzyme; shares compounds with proKLK7 act; EDANS-DABCYL peptide fluorescence interference; EC50, µM; actives 20% (n = 250); AID 720493;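 active means compounds that raise the fluorescence signal in this interference counterscreen, with EC50 at or below 10 µM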;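 further: intact quenched peptide substrate alone read at 355 nm excitation and 520 nm emission; signal is fluorescence gain from T0 to T4 after four hours at room temperature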
* hit, by the source's call; i = inactive; · = no result given. Only some compounds are listed: those with a hit (about 3.4% of all), similar ones and a draw of the others.

SMILES | PLCb3 inh | PLC-gamma1 inh | ADAM17 inh | ADAM10 inh | sPLA2-III inh | proKLK7 act | KLK7 act conf | EDANS interfere | others
Cc1ccc(-c2cc(C(=O)OCC(=O)N(C)C3CCS(=O)(=O)C3)c3ccccc3n2)o1 (stereo not drawn) | i | -494.0 | -53.7 | -214.2 | -5.4 | 134.9* | 14.5* | 11.4* | K7 EDANS ctr=6.97*
Nc1cc(=O)[nH]c(SCC(=O)Nc2cc(S(=O)(=O)N3CCCCCC3)ccc2Cl)n1 | 0.1 | -1.4 | -2.8 | -13.1 | 9.1 | -0.7 | · | ·
COc1ccc(-c2cc(-c3ccccc3)nc(=O)[nH]2)cc1 | i | i | i | i | 0.7 | 62.2* | 31.3* | 46.3*
Nc1c(Cl)cc(-c2csc(N3CCCC3c3nc4cc(Cl)c(Cl)cc4n3CCCO)n2)cc1Cl (stereo not drawn) | -5.2 | -6.0 | 0.2 | 4.5 | 8.5 | 0.0 | · | ·
O=C(c1ccco1)c1cn(CC(=O)N2CCCCCC2)c2ccccc12 | -15.6 | -5.0 | -0.9 | -1.5 | -1.4 | 0.6 | · | ·
c1ccc2c(-c3cnc4cccnn34)cncc2c1 | i | -439.4 | -198.9 | i | -6.1 | 25.1* | 20.3* | 20.7*
CCc1cc2c(=O)c(-c3nc4ccccc4n3C)c(C)oc2c(CN(CC)CC)c1O | -340.7 | -299.6 | -126.5 | -356.7 | 1.1 | 16.2* | 11.1 | 11.4*
Cc1ccccc1NC(=O)CCN1CCN(C/C=C/c2ccccc2)CC1 | -7.0 | -6.2 | -9.0 | -6.9 | -9.5 | 0.4 | · | ·
O=c1ccc2cc3c4c(c2o1)CCCN4CCC3 | i | i | -460.1 | i | -25.5 | 88.8* | 66.5* | 73.2*
CCCOc1ccc(/C=C2\SC(N)=NC2=O)cc1OC | -33.5 | -28.3 | -6.3 | -3.1 | -1.1 | 17.8* | -0.1 | -1.9
O=c1c(-c2ccccc2)c(O)nc2ccccn12 | -138.5 | -135.2 | -8.2 | -28.8 | 2.6 | 0.1 | · | ·
CN(C)c1ccc(C(C#N)c2ccccc2)nn1 (stereo not drawn) | -5.9 | -5.3 | -1.4 | -5.0 | 10.4 | -0.2 | · | ·
COc1cc2c(cc1OC)C(C1C(=O)CCCC1=O)N(C(=O)CCl)CC2 (stereo not drawn) | i | i | -285.8 | i | -0.3 | 190.9* | 6.4 | 9.2*
COc1ccc(-n2ncc(C(C)NS(=O)(=O)c3cc(C)sc3C)c2C)cc1 (stereo not drawn) | 1.6 | 0.8 | -5.2 | -4.8 | 1.4 | -0.4 | · | ·
CN1CCSc2ccc(C(=O)Nc3cc(F)ccc3F)cc21 | i | i | -67.5 | -239.6 | 8.2 | 15.5* | 11.1 | 12.2*
CC(=O)N1CCN(CC(=O)Nc2c(Cl)ccc(C)c2Cl)CC1 | 3.0 | 0.2 | -1.2 | -4.3 | 3.0 | -0.6 | · | ·
O=C1c2ccccc2-c2n[nH]c3cccc1c23 | i | i | -51.2 | -239.0 | -17.0 | 62.8* | 73.9* | 75.4*
Cc1cccc(-c2nnc(SCC(=O)Nc3ccc(-c4nc5ccc(C)cc5s4)cc3)n2Cc2ccco2)c1 | -38.9 | -23.6 | -22.7 | -90.6 | -4.3 | 67.8* | 61.7* | 91.6*
O=C(Nc1ccc2nccnc2c1)Nc1ccccc1Cl | -78.8 | -57.4 | -7.0 | -28.1 | -1.6 | 19.9* | 46.1* | 43.8*
O=c1oc2c(CN3CCCCC3)c(O)ccc2c2c1CCCC2 | i | i | i | i | 2.3 | 62.3* | 66.4* | 70.3*
CCCc1cc(=O)oc2c3c(cc(OCC(=O)N[C@@H](CSC)C(=O)O)c12)OC(C)(C)CC3 | i | i | i | i | -4.4 | 31.8* | 35.3* | 30.6*
O=C(NCCCN1CCOCC1)c1cc(-c2ccc(F)cc2)nc2ccccc12 | -97.6 | -69.8 | -31.2 | -122.5 | 6.8 | 0.9 | · | ·
Cc1ccc(-c2cc(C(=O)NCCCn3ccnc3)c3ccccc3n2)s1 | i | i | i | i | -22.8 | 35.3* | 74.8* | 75.7*
COc1cc2c(cc1OC)C(=O)CC(C)S2 (stereo not drawn) | i | i | -134.4 | -356.8 | 3.7 | 13.8* | 31.9* | 26.2*
CCN1C(=O)c2cccc3c(S(=O)(=O)NCC4CCCO4)ccc1c23 (stereo not drawn) | i | i | -146.5 | -418.8 | -1.7 | 57.3* | 70.9* | 65.5*
SMILES | PLCb3 inh | PLC-gamma1 inh | ADAM17 inh | ADAM10 inh | sPLA2-III inh | proKLK7 act | KLK7 act conf | EDANS interfere | others
COc1ccc(NC(=O)c2sc3nc(C)cc(C)c3c2N)c(OC)c1 | -16.6 | -9.8 | -3.5 | -8.2 | 2.5 | 0.1 | · | ·
CC(=O)Nc1ccc(S(=O)(=O)Nc2nc3ccccc3nc2-n2ccc(=NC(=O)c3ccccc3)cc2)cc1 | -69.9 | -43.3 | -2.2 | -7.1 | 0.9 | 39.0* | 39.9* | 16.0* | K7 EDANS ctr=i
CCc1cc2c(nc1CC)CCCN2C | -444.9 | -333.8 | -114.8 | -421.6 | 5.5 | 29.5* | -47.3 | -45.5
C=CCN1C[C@H](COC(=O)CSc2ccccc2)Oc2cccc(F)c2S1(=O)=O | -2.7 | 0.6 | -0.8 | -0.6 | -5.4 | 0.5 | · | ·
Clc1ccccc1COc1ccc(/C=N/n2cnnc2)cc1 | 3.6 | 1.0 | -1.2 | 0.5 | -13.3 | -0.1 | · | ·
CC(COc1ccccc1)N1CCC(CO)(Cc2ccccc2)CC1 (stereo not drawn) | -1.5 | 0.8 | -3.1 | -11.6 | 2.9 | 0.1 | · | ·
Cc1cc(NC(=O)CSc2nnc(-c3ccccc3)n2Cc2ccco2)no1 | 4.9 | 1.5 | -5.3 | -2.6 | -8.8 | -0.1 | · | ·
COc1ccc(-c2noc(Cn3cc(S(=O)(=O)N4CCCC4)ccc3=O)n2)cc1 | -11.5 | -2.8 | 0.3 | -3.9 | -10.3 | -0.2 | · | ·
COc1ccc2nc3oc(C(=O)NCc4cccs4)cc3cc2c1 | -76.4 | -64.0 | -18.4 | -67.1 | 9.1 | 0.8 | · | ·
Cc1ccc(C(=O)Nc2ccc3nccnc3c2)cc1 | -392.8 | -346.1 | -241.4 | i | -4.1 | 12.6* | 45.4* | 38.1* | K7 EDANS ctr=9.19*
COCCNS(=O)(=O)c1ccc2c(c1)C(=NO)c1cc(S(=O)(=O)NCCOC)ccc1-2 | -238.2 | -165.3 | -37.5 | -138.6 | -40.7 | 13.7* | 0.9 | -1.3
